{"source": "the supplement of paper PMC6555819"}
{"system": "VDR:RXRa (NR concentration 270 nM, RXRa partner concentration 90 nM)", "experiment": "PBM binding z-score (relative to random genomic background probes); higher = stronger binding; sequences stand for … in GC…GCGATTGACAGCGTAGAATGAAGG", "experimental": "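Protein-binding microarray (Agilent 4x180K custom design, double-stranded 60-nt probes: 5' GC cap, 34-nt variable region, 24-nt constant primer region; full probe sequence given). Purified or IVT nuclear receptor:RXRα heterodimers (3:1 NR:RXRα, mostly 270:90 nM) or homodimers were incubated for 1 h in PBS with 2% milk and no ligand, then detected with Alexa488 antibodies. Fluorescence from o1-orientation probes (~5 replicates averaged) was converted to z-scores against 500 random hg19 background probes. Variable regions are seed direct-repeat (DR0–DR5) sites, all their single-nucleotide variants and half-site ablations.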"}
{"sequence": "ATCGAAAGGTCATGAGGTGAGTATACAGAAAGGC", "PBM binding z-score": 5.78}
{"sequence": "ATATGTAGGTTACATCCGGGTCATCCAGGCTATG", "PBM binding z-score": 4.14}
{"sequence": "CCTTAAGGGTCACGAGGTTATAGCACGACGAGCG", "PBM binding z-score": 6.02}
{"sequence": "AATAAAGGGTCATCGTAGGCCAGAGTACGCACAG", "PBM binding z-score": 5.33}
{"sequence": "TGAATGAGGTTAAATATCAGGGAACGTGGCGTCG", "PBM binding z-score": 1.54}
{"sequence": "ATCAAAAGGTCGAGGTGAGTATAGAGAAAGGGAA", "PBM binding z-score": 3.29}
{"sequence": "CGAACTAGGTCGTCCAGGACAGTGAATACATTGA", "PBM binding z-score": 1.65}
{"sequence": "ATCTCTAGGTTAAGATAGTTCAGTGAATGCAAAT", "PBM binding z-score": 2.26}
{"sequence": "GCTGCTAGGTCAACTGATGGTCACCTAAAGCTCG", "PBM binding z-score": 2.05}
{"sequence": "CCTACTGGTCCAAGGTCATTGATCAGTCAAAGCA", "PBM binding z-score": 3.79}
{"sequence": "CGAACGAGGTCACCAGGACAGTGAAGAGGTTGGA", "PBM binding z-score": 5.65}
{"sequence": "CGTACAAGGTCAAAGGTCAGTGAAGAGATGACGG", "PBM binding z-score": 6.84}
{"sequence": "ATCGAAAGGTCAAAGGTGAGTATACCCACCCGAA", "PBM binding z-score": 6.2}
{"sequence": "AATACAGGGTCATCGTAGGTCAGAGTACGCACAG", "PBM binding z-score": 6.2}
{"sequence": "AGAATGGGGTTACCAAAGATCAGGGAAACGCTTG", "PBM binding z-score": 2.66}
{"sequence": "TCTAGTCGGTCAAAGGTCACACACTCGAAATGCG", "PBM binding z-score": 5.65}
{"sequence": "CCGAGTAGGTTACTAGGGGGCATTCAGTGCGAAT", "PBM binding z-score": 5.13}
{"sequence": "CCTTACGGGTCACTCCAGGTTATATCATCGGAGT", "PBM binding z-score": 4.52}
{"sequence": "CGTCAAAGTTCAACTGAGGTAACGTAAAGCACGC", "PBM binding z-score": 5.16}
{"sequence": "TCGAGTAGGTCACGGGGGCATTCAGGGATGAAGA", "PBM binding z-score": 5.82}
{"sequence": "TAGCCTAGGTCATGCGGGACAGTATAGTGTCGGC", "PBM binding z-score": 3.48}
{"sequence": "CGTCAAAGTCCAAGGTAACGTAACAGAAAGCAGC", "PBM binding z-score": -0.137}
{"sequence": "TAGCCTAGGTCATGCGGGCCAATATAGTGTCGGC", "PBM binding z-score": 3.64}
{"sequence": "ATCGAAAGGTCGAAGGTGAGCATACCCACCCGAA", "PBM binding z-score": 2.63}
{"sequence": "CCAGACAGGTGAGAAGGTAACTCAGCCTCGATTA", "PBM binding z-score": 0.116}
{"sequence": "TCTAGTTGGTCACGGAGGGCACACACGACGGGTA", "PBM binding z-score": 3.62}
{"sequence": "CCTAGTGGGCCAAGGTCATTGATCAGTCAAAGCA", "PBM binding z-score": 3.33}
{"sequence": "ACTCGGATGACAAAGGTCAGAGCTACGCCAGTGA", "PBM binding z-score": 3.14}
{"sequence": "CAAAATAGGTCACAGAGGTCAAAGTCCGTGCGTA", "PBM binding z-score": 8.21}
{"sequence": "TCGCCTAGGTCATGGGCCAGTATACCACGCGAAC", "PBM binding z-score": 2.09}
{"sequence": "CCGACGGGGGCAAAGGTTACCATACTCAGTACGA", "PBM binding z-score": 5.11}
{"sequence": "TCTGCTAGGTCATCGATGGTCAGCTAATCTGCTA", "PBM binding z-score": 2.16}
{"sequence": "ATATGTAGGATAGCTGGGGTCATTCAGACTAGGC", "PBM binding z-score": 4.86}
{"sequence": "TCGTGTAGGTTACGGGGGCATTCAGGGATGAAGA", "PBM binding z-score": 4.42}
{"sequence": "CCTGCTAGGTCATGGTCAGCGAATCTACAGTATG", "PBM binding z-score": 1.5}
{"sequence": "TAGCCTAGGTCATTCAGGGGCCACTATAGAAAGC", "PBM binding z-score": 3.95}
{"sequence": "CGTCCGAGGTCAAGGTCAGTGAAAGAGACTCGAA", "PBM binding z-score": 5.48}
{"sequence": "TAGCCTAGGTCATTCAGGGGCAAGTATAGAAAGC", "PBM binding z-score": 5.23}
{"sequence": "CGAACTAGGTCATTGACAGGACAATGAATAGTAA", "PBM binding z-score": 2.62}
{"sequence": "CCTACTGGGCCTAAGGTCATTGATTCCAATGCTC", "PBM binding z-score": 3.34}
